RecA splice inh – inhibitors of M. tuberculosis RecA intein splicing | P9WHJ3 | cell-free RecA intein splicing, fluorescence | inhibition, % (concentration not given with the values) | 0.75% of 290,000 active; in the data active = inhibition above about 30%;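 note: 0% = vehicle wells and 100% = reference inhibitor control wells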
GDH-TPI inh – inhibits GDH-TPI coupling enzymes, artifact for Mtb FBA screen. GDH-TPI coupled enzyme counterscreen, NADH absorbance. inhibition, % at 4.8 µM. 1.2% of 360,000 active. AID 588335; in the data active = inhibition above about 30%;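 note: 0% = DMSO wells and 100% = wells lacking the enzyme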
Mtb UGM inh – inhibitors of M. tuberculosis UDP-galactopyranose mutase; P9WIQ1; purified UGM, fluorescence polarization probe displacement; inhibition, % at 10 µM; 0.06% of 320,000 active; AID 504406; in the data active = inhibition above about 10%, passing the limit was not always enough
FBA Mtb inh – inhibits M. tuberculosis FBA enzyme; inhibition, % at 1 µM; AID 588726; 2.3% of 360,000 active; purified M. tuberculosis FBA, fluorescence read-out; in the data active = inhibition above about 27%;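 note: 0% = vehicle and 100% = reference inhibitor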
Vc quorum ag – quorum light induction in luxS cqsA deficient V. cholerae | V. cholerae BH1578 lux reporter, luminescence, 6 h | activation, % at 18.7 µM | 0.16% of 350,000 active; in the data active = activation mostly above about 9.7%, no sharp cut-off
Rv3671c inh – inhibitors of M. tuberculosis serine protease Rv3671c | 0.048% of 320,000 active | P9WHR9 | AID 2606 | inhibition, % at 5.96 µM; in the data active = inhibition above about 38%;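 note: extracellular domain of Rv3671c used as enzyme; 0% = enzyme with DMSO and 100% = no enzyme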
An asterisk follows results filed as active; i = inactive; · = no result given; + = active, no number. A selection: hits, their analogues and other compounds. The true share with any hit is near 4.1%.

SMILES | RecA splice inh | GDH-TPI inh | Mtb UGM inh | FBA Mtb inh | Vc quorum ag | Rv3671c inh
O=c1c2ccccc2nc(/C=C/c2ccccc2)n1-c1ccc(O)cc1 | 1 | 19 | 1 | 6 | -8 | -28
O=C(O)c1ccc(/C=C/c2nc3ccccc3c(=O)n2-c2ccc(Br)cc2)cc1 | 3 | 39* | -2 | -4 | i | 0
Cc1c(CC(=O)O)c(=O)oc2cc3c(cc12)CCC(C)(C)O3 | -2 | 25 | 0 | + | i | 5
CC1(C)CC2(C)OC(=N)C1(C#N)C2(C#N)C#N (centres undefined) | 45* | 16 | -4 | 1 | 0 | -3
Cc1cc(OC(C)C(=O)NCC2CCC(C(=O)O)CC2)c2c(C)c(C)c(=O)oc2c1 (centres undefined) | -1 | 10 | -2 | 9 | 0 | -2
C=C(c1ccccc1)c1ccc(N(C)C)cc1 | -4 | 10 | -1 | 2 | -13 | -4
O=C(COc1ccc(S(=O)(=O)NC2CCCC2)cc1)N1CCCCC1 | -1 | -3 | -2 | 0 | i | -3
CCNC(=S)N=Nc1c(O)[nH]c2ccc([N+](=O)[O-])cc12 | 45* | 30 | 2 | -5 | -1 | 9
CSc1ccc(CN2CCC(N3CCC(C(=O)NC4CC4)CC3)CC2)cc1 | · | 24 | · | 1 | 0 | ·
Nc1nc(NCCc2ccccc2)nc(NCc2ccccc2)c1[N+](=O)[O-] | 0 | 20 | 2 | -4 | -2 | -26
Cc1ccccc1NC(=O)Cc1nc(COC(=O)c2nccnc2N)cs1 | · | 24 | · | 25 | -5 | ·
O=C(Nc1c(F)c(F)c(F)c(F)c1F)NC1CCCCC1 | -1 | 7 | -1 | 0 | · | -5
CCc1ccc(/C=N/NC(=O)c2cc(-c3ccccc3OC)nc3ccccc23)s1 | -1 | 12 | 0 | -2 | -15 | -8
CCOC(=O)C(C)Sc1nnc2c3ccccc3n(C)c2n1 (centres undefined) | 1 | 32* | 1 | 0 | i | -4
O=C(NCc1ccco1)c1ccc(Cl)nc1 | 0 | 14 | -4 | 0 | 0 | 8
COc1ccc(C2=Nn3c(nnc3-c3ccco3)SC2)cc1OC | 4 | 37* | -2 | -1 | i | 3
O=[N+]([O-])c1cccc2c3c([nH]c12)CCCC3 | 2 | 1 | -1 | 2 | -1 | -9
C=CC(=O)Nc1cccc(Oc2ccnc3[nH]ccc23)c1 | · | 2 | · | 180* | i | ·
COc1cc(N/N=C/c2ccccc2O)ncn1 | -3 | 47* | 2 | 3 | 0 | -2
OC(c1ccc(Cl)c(F)c1)c1ncc(-c2cccc3ccccc23)[nH]1 (centres undefined) | · | 3 | · | 20 | i | ·
S=C(NCc1ccccc1)N/N=C/c1cccs1 | 5 | 34* | 3 | 17 | i | -4
COc1ccc(C2=Nn3c(nnc3-c3ccccc3OC)SC2)cc1OC | 0 | 17 | 0 | 2 | 0 | 0
O=C(CC1S/C(=N/N=C/c2c[nH]c3ccccc23)NC1=O)Nc1ccccc1 (centres undefined) | -2 | 47* | -4 | -4 | i | -4
CC(=O)c1ccc(NC(=O)/C(=C\c2ccc(F)cc2)NC(=O)c2ccco2)cc1 | · | 7 | 8 | 2 | 0 | -6
CCn1cc(C(=O)N2CCN(c3ccc(C(C)=O)cc3)CC2)c2cc(OC)c(OC)cc2c1=O | · | 36* | 5 | 2 | 0 | 3
SMILES | RecA splice inh | GDH-TPI inh | Mtb UGM inh | FBA Mtb inh | Vc quorum ag | Rv3671c inh
COc1ccc(OC)c(C2/C(=C(/O)c3ccccc3)C(=O)C(=O)N2Cc2ccco2)c1 (centres undefined) | 1 | 12 | 1 | -2 | -1 | 2
CCOc1ccc(Cc2onc3c2C(=O)CC(C)(C)C3)cc1OCC | 3 | -2 | 0 | 2 | -1 | 1
COCCNc1c([N+](=O)[O-])c(=O)n(-c2ccccc2)c2ccccc12 | -4 | 4 | 0 | -1 | -1 | 8
CCOC(=O)c1c(N)n(CCOC(=O)c2cccs2)c2nc3ccccc3nc12 | -2 | 18 | 2 | 173* | -1 | -193
COc1ccc(/C=C2\SC(=O)N(CC(=O)NNC(=O)c3ccccc3O)C2=O)cc1 | -5 | 33* | 0 | -1 | 0 | -20
COc1ccc(Cn2cnc3c4cc(F)ccc4n(C)c3c2=O)cc1 | -1 | 1 | 1 | 5 | 0 | -3
CCOC(=O)c1c(N)n(CCN2CCCCC2)c2nc3ccccc3nc12 | -184 | 17 | 2 | 164* | 0 | -2
O=C(Cc1c(F)cccc1Cl)c1ccc(O)cc1O | 5 | 34* | -2 | -2 | -4 | -3

Screens deposited in PubChem BioAssay by several laboratories.
